Laboratory results: PubChem BioAssay (Tox21)
Inconclusive results are not listed. Active and inactive are the calls of the source. The call rests on the fitted dose curve; in most records, active means well fitted cell-killing curve with a large enough effect in the repeat runs; inconclusive means weak or mixed curves; inactive means flat fitted curve, though single readings scatter.

test: qHTS RealTime-Glo MT Cell Viability Assay in HepG2 cells - 32 hour (AID 1224877); settings: RealTime-Glo luminescence; series mostly up to 76.8 µM; activity change, negative = cytotoxic: at the top concentration; further: nearly all actives have a fitted effect of over 55% in size
From the text: U.S. Tox21 Program National Center for Advancing Translational Sciences [NCATS] NIH Chemical Genomics Center [NCGC] U.S. Environmental Protection Agency [EPA] National Institutes of Environmental Health Sciences [NIEHS] National Toxicology Program [NTP] U.S. Food and Drug Administration [FDA] Tox21 Assay Overview: Measure of cell viability is critical in the cell-base assay. Analysis of cell viability is necessary for the characterization of cell responses to cytotoxic drugs and environmental stress. A RealTime-Glo MT Cell Viability Assay to monitor cell viability in real time of continues cell culture during 40 hours of compound treatment was used to screen Tox21 10K library compounds in HepG2 cells. The RealTime-Glo MT Cell Viability Assay is a nonlytic, homogeneous, bioluminescent method to measure cell viability in real time using a simple, plate-based method. The assay involves adding NanoLuc luciferase and a cell-permeant prosubstrate to cells in culture. Viable cells reduce the proprietary prosubstrate to generate a substrate for NanoLuc luciferase. This substrate diffuses from cells into the surrounding culture medium, where it is rapidly used by the NanoLuc Enzyme to produce a luminescent signal. The signal correlates with the number of viable cells, making the assay well suited for cytotoxicity studies.
Tox21 Assay Protocol Summary: The mixture of HepG2 cell suspension and reagents were dispensed at 600cells/6 ul/well in 1536-well tissue culture treated black solid bottom plates using a Multidrop dispenser. After the assay plates were incubated at a 37 C/5% CO2 incubator for 5 hours, 23 nL of compounds dissolved in DMSO, positive and negative controls was transferred to the assay plate by a pintool work station. The plates were incubated at 37 C for 40 hours. The luminescence intensity were measured at 0h, 8h, 16h, 24h, 32h and 40h time points using ViewLux plate reader during compound treatment.
On the % scale 0 is the no-effect control and ±100 the full control effect.

Compound	activity change, negative = cytotoxic
Nc1nnnn1-c1ccccc1	3.67% [at 35.3 µM] (inactive)
C[Si]1(C)O[Si](C)(C)O[Si](C)(C)O[Si](C)(C)O[Si](C)(C)O1	-1.7% (inactive)
C=CCSSCCC	0.349% (inactive)
C=CCCCC	-0.89% (inactive)
O=[N+]([O-])c1c(Cl)cc(Cl)cc1Cl	-0.0013% (inactive)
CC(=O)CCc1ccc(OC(C)=O)cc1	-3.06% (inactive)
C[C@@H](O)C(=O)O	2.29% (inactive)
CC(C)COC(=O)c1ccccc1	-3.32% (inactive)
O=Cc1cc2ccccc2o1	4.22% (inactive)
CC1=C(C(=O)O)N2C(=O)[C@@H](NC(=O)[C@H](N)C3=CCC=CC3)[C@H]2SC1	3.17% [at 35.3 µM] (inactive)
C=C(C)[C@@H]1CC=C(C)CC1	-1.45% (inactive)
O=C1OCCO1	-0.509% (inactive)
COC(=O)c1ccccc1C(=O)O	-0.375% (inactive)
CC(=O)OCC(=O)Nc1cc(C#N)cc(NC(=O)COC(C)=O)c1Cl	0.839% [at 35.3 µM] (inactive)
CC1(C)Oc2ccc(C#N)cc2[C@@H](N2CCCC2=O)[C@@H]1O	0.874% [at 35.3 µM] (inactive)
O=Cc1ccccc1Cl	1.16% (inactive)
N#Cc1ccccc1O	0.317% (inactive)
COc1cc2c(cc1OC)CN(C(=O)[C@H](C)N[C@@H](CCc1ccccc1)C(=O)O)[C@H](C(=O)O)C2	1.32% [at 35.3 µM] (inactive)
CCCc1ccc(O)cc1	0.833% (inactive)
CC/C=C\CCOC(=O)c1ccccc1O	-1.88% (inactive)

Compound	activity change, negative = cytotoxic
O=C(O)CCCCCC(=O)O	1.34% (inactive)
Cn1c(=O)c2c(ncn2CCO)n(C)c1=O	-1.76% [at 35.3 µM] (inactive)
CC(C)C[C@@H]1[C@H](c2ccccc2)OC(=O)N1CCCN1CCCCCC1	-2.45% [at 35.3 µM] (inactive)
CC(C)OC(=O)OCOP(=O)(CO[C@H](C)Cn1cnc2c(N)ncnc21)OCOC(=O)OC(C)C	0.72% [at 35.3 µM] (inactive)
Cc1ccnc(N)c1	0.804% (inactive)
CC(O)COC(C)(C)C (stereo not given)	1.64% (inactive)
CCCCCCCCCCOC(C)=O	0.347% (inactive)
NCCOCCN	0.718% (inactive)
CC(S)C(C)S (stereo not given)	-0.093% (inactive)
CO[C@@]1(NC(=O)Cc2cccs2)C(=O)N2C(C(=O)O)=C(COC(N)=O)CS[C@@H]21	0.825% [at 35.3 µM] (inactive)
COc1ccc(CCO)cc1	-0.43% (inactive)
O=C(CCCCC(=O)Nc1c(I)cc(I)c(C(=O)O)c1I)Nc1c(I)cc(I)c(C(=O)O)c1I	-1.67% [at 35.3 µM] (inactive)
CN(C)CCOC(=O)C(c1ccccc1)C1(O)CCCC1 (stereo not given)	0.728% [at 35.3 µM] (inactive)
O=C(CN1CCNCC1)NC1CCCCC1	-0.434% [at 35.3 µM] (inactive)
O=C(O)c1cc2ccccc2nc1C(=O)O	-1.91% (inactive)
c1ccc(B(c2ccccc2)c2ccccc2)cc1	-0.812% (inactive)
O=C(O)CSCC(=O)NC1CCSC1=O (stereo not given)	0.575% [at 35.3 µM] (inactive)
CC1=C(C(=O)O)N2C(=O)[C@@H](NC(=O)[C@H](N)c3ccccc3)[C@H]2SC1	3.6% [at 35.3 µM] (inactive)
CCCC(CC)c1ccccc1 (stereo not given)	-0.945% (inactive)
CC(=O)CCC1=C(C)CCCC1(C)C	4.88% (inactive)
